Out of some 360,000 compounds screened, about 17,000 (4.7%) were called active. Another 5% or so got no clear call; they are omitted. The sample as a whole holds a higher share of actives than the screen did. A number with no mark means an inactive call. Cut-off read from the data, not from the text of the source: active = activity change below about -50%; inconclusive = mostly about -30% to -49%; inactive = weaker than that.
% is set by controls: 0 for no effect and ±100 for the full control effect.

The nature of the experiment: qHTS for Inhibitors of Inflammasome Signaling: IL-1-beta AlphaLISA Primary Screen. Conditions: THP-1 LPS/ATP IL-1B secretion, 16 h; at 57.5 µM, hits give low values. The essentials: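 Secreted IL-1B measured by AlphaLISA bead assay after 16 h compound exposure of THP-1 cells; compounds (final up to 57.5 uM) added 1 h before LPS (250 ng/mL) and ATP (1.25 mM) stimulation; lower signal means less secretion.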
Turning to `CCS(=O)(=O)N1CCN(C(=O)c2cccs2)CC1`, the activity change is 38.7%.
The result for `COc1ccc(N2C(=O)C3C(C2=O)C(C(=O)c2ccccc2)N2CCCC32)cc1` (stereo unspecified) reads -82.1% (active); that for `CN(CC(=O)NCCc1ccc(F)cc1)CC(=O)Nc1ccc(F)c(F)c1F`, -12.2%; that for `CC1(C)OC(=O)C2=C(C[C@@H](C3CC3)O[C@H]2c2ccc(Cl)cc2)O1`, 6.02%.
The result for `Cc1ccccc1C(=O)OC1OC(=O)C(Cl)=C1Nc1ccccc1` (stereo unspecified) reads -17.8%; that for `CCN(C(=O)COc1ccc(C(=O)c2ccccc2)cc1)c1ccccc1`, -69.8% (active); that for `Cc1c(NC(=O)C(=O)N/N=C/c2cccs2)c(=O)n(-c2ccccc2)n1C`, -21.9%.
The result for `Cc1ccc(-c2nc(-c3ccncc3)no2)c(C)c1` reads -25.6%; that for `CC(=O)C[C@@H]1OC[C@H](C)N1S(=O)(=O)c1ccc(C)cc1`, -13.9%.
As to `O=C(NC1CCCCC1)c1ccc(-c2ccc(Cl)cc2)o1`, the activity change was -76.5% (active).
Then `O=C(NCc1cccc(CNC(=O)Nc2cccc(O)c2)c1)Nc1cccc(O)c1`, with -13%; and `CCOC(=O)C(C(=O)c1ccccc1)C(c1ccccc1)c1nccc2ccccc12` (stereo unspecified), with 11.3%; and `O=C1CCC/C(=N\NC(=O)NC2CCCCC2)C1`, with -10.6%.
Then `O=C(COC(=O)c1ccncc1)Nc1ccc2c(c1)OCO2`, with 7.7%; and `Cc1nc(N2CCN(c3ccccn3)CC2)c2c(C)c(C(=O)Nc3ccc(F)cc3)sc2n1`, with -76.8% (active); and `CCN1CN(Cc2ccccc2)CNC1=S`, with 0.299%.
The result for `Cc1ccc2nc(SCC(=O)N3CCN(c4ccccc4)CC3)nc(=O)n2c1` reads -22.4%; that for `CC1CC(C)CN(CCOc2cccc3ccccc23)C1` (stereo unspecified), -68.4% (active); that for `CCOc1ccc(CCNC(=O)COC(=O)c2ccc(C)c(S(=O)(=O)N3CCOCC3)c2)cc1OCC`, -2.62%.
Turning to `CCSc1nsc(NC(=O)Nc2cccc(C(C)=O)c2)n1`, the activity change is -101% (active).
The result for `c1ccc2c(CCN3CCNC[C@H]3Cc3cccc4ccccc34)cccc2c1` reads -12.9%; that for `CC1(C(=O)NS(=O)(=O)c2cccs2)CCN1C(=O)Cc1ccc(-c2ccccc2)cc1` (stereo unspecified), 5.64%; that for `Cc1ccc(/C=C2\CCn3c2nc2cc(C(=O)O)ccc2c3=O)c(C)c1`, 12.5%.
The result for `CCCCn1nnnc1C(c1cc2ccccc2o1)N(C)Cc1ccc(Cl)c(Cl)c1` (stereo unspecified) reads 1.13%; that for `Cc1ccc(O)c(-c2cc(C(=O)NCc3ccccc3)[nH]n2)c1`, -0.0227%; that for `CCOP(=O)(OCC)C(Cc1ccccc1)N=C(c1ccccc1)c1ccccc1` (stereo unspecified), -2.56%.
Then `COc1cnn(-c2ccc([N+](=O)[O-])cc2)c(=O)c1Cl`, with -16.9%.
As for `Cc1ccc2c(C)c(C(=O)N(C)Cc3ccncn3)oc2c1C`, the activity change is 13.6%.
Then `Cc1ccc(-c2cnc(C(O)c3cccc(C)c3C)[nH]2)cc1` (stereo unspecified), with -19.2%; and `CCc1cc2c(NC(Cc3ccccc3)C(=O)O)ncnc2s1` (stereo unspecified), with 0%.
Then `COc1ccc(/C=C2/CCCc3ccccc3C2=O)cc1`, with 0%; and `Cc1cc(=O)n2[nH]c(-c3cccc(Cl)c3)cc2n1`, with 9.73%.
Then `O=C(NC(Cc1ccccc1)C(=O)N1CCCC(C(F)(F)F)C1)c1ccccc1` (stereo unspecified), with 1.82%; and `N/C(Cc1ccc([N+](=O)[O-])cc1)=N\OC(=O)COc1ccc2ccccc2c1`, with -59.9% (active).
As for `CC(C)c1ccc(-c2nn[nH]n2)cc1`, the activity change was -4.8%.
The result for `COc1cccc2sc(N(CCCN(C)C)C(=O)C(c3ccccc3)c3ccccc3)nc12` reads -104% (active); that for `Cc1nn(-c2ccccc2)c(C)c1/C=N/NC(=O)CSc1nc2ccccc2c(=O)n1-c1ccccc1`, 12%; that for `Cc1ccc(N2C(=O)CC(N3CCSCC3)C2=O)c(C)c1` (stereo unspecified), 9.43%.
Then `CC(=O)C12CC(C)=C(C)CC1CC1C3CCC4=CC(=O)CCC4(C)C3CCC12C` (stereo unspecified), with -14.2%.
Turning to `Cc1ccc(Nc2c(O)nc[nH]c2=O)cc1C`, the activity change is 13.4%.
Then `Cc1cccc(C(=O)N2CCN(S(=O)(=O)N3CCCCC3)CC2)c1`, with 0%; and `C(#CCN1CCOCC1)CCCN1CCOCC1`, with 26%; and `Cc1cc(C)c2nc(-c3cccnc3)cc(C(=O)Nc3ccc(S(=O)(=O)Nc4onc(C)c4C)cc3)c2c1`, with 16.5%.
Then `CCCc1ccc(S(=O)(=O)N2CCN(C(=O)c3cc(C)on3)CC2)cc1`, with 21.7%; and `COCOc1cccc(CN2CCC(C)(Oc3ccc(SC)cc3)C2)c1` (stereo unspecified), with -9.11%; and `CSc1ccccc1NC(=O)COC(=O)CCCOc1ccc(C)cc1`, with 13.8%.
Then `O=C(CCN1CCc2ccccc2C(O)(c2ccccc2)C1)c1ccc2c(c1)OCCO2` (stereo unspecified), with -101% (active).
As for `CC(=O)NC(c1cccc(F)c1)c1nc(-c2cccc(F)c2)cs1` (stereo unspecified), the activity change is -16.3%.
Then `COc1ccc([C@H]2C[C@@H](n3cc(COC(=O)c4ccccc4)nn3)[C@H](O)CN2C(=O)c2cccs2)cc1`, with 3.71%.
Then `Fc1ccc2[nH]c3c(N4CCN(Cc5ccc6c(c5)OCO6)CC4)ncnc3c2c1`, with -94.7% (active).
As for `COc1ccc(CCNC(=O)COc2cc(C)cc3oc(=O)c(C)c(C)c23)cc1OC`, the activity change is -1.44%.
In the case of `Cc1ccc(C(NC(=O)C2CCN(CCOc3ccc(Cl)cc3Cl)CC2)c2ccccn2)cc1` (stereo unspecified), the activity change was -68.4% (active).
The result for `CCOC(=O)N1CCN(C(=O)CNC(=O)Cc2ccc(Cl)cc2)CC1` reads -0.466%; that for `C[C@@H]1CN([C@@H](C)CO)C(=O)CCCn2cc(nn2)CO[C@H]1CN(C)S(=O)(=O)c1ccc(-n2cccn2)cc1`, -5.6%.
The result for `O=C(NN=Cc1ccc(N2CCOCC2)cc1)c1cc2ccccc2cc1O` reads -24%.
Then `COCCNC(=S)N/N=C/c1c(C)[nH]c2ccccc12`, with -69.7% (active).

The values above are taken from PubChem BioAssay AID743279 (National Center for Advancing Translational Sciences (NCATS), 2014).
